VP16 counter: VP16 counterscreen qHTS for inhibitors of ROR gamma transcriptional activity; Drosophila S2 Gal4-VP16 UAS-luciferase, luminescence, 20 h; Potency, µM (doses to about 53.6 µM), inactives show at the top dose activity, negative = inhibition, most hits filed as inhibitors; actives 3.5% (n = 310,000);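 also: Gal4-VP16 expression switched on by copper sulfate through the metallothionein promoter; nearly all actives have a fitted effect of over 50% in size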
ALDH1A1 block: qHTS Assay for Inhibitors of Aldehyde Dehydrogenase 1 (ALDH1A1). Aldehyde dehydrogenase 1A1 (Homo sapiens), P00352. Purified ALDH1A1, NADH fluorescence, propionaldehyde substrate. Potency, µM (doses to about 75.3 µM), without a hit: top-dose activity, negative = inhibition, hits mostly inhibitors. actives 7.3% (n = 220,000). AID 1030, 2008; active = well fitted inhibition curve with a large enough effect, not every such curve was filed as active; inconclusive = small, poorly fitted or top-dose-only effect, or another doubt; inactive = no such curve, though single readings can be large or run the other way;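 also: plate controls were no enzyme wells and a reference inhibitor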
RORg inh: qHTS for inhibitors of ROR gamma transcriptional activity; Nuclear receptor ROR-gamma (Mus musculus), P51450; Drosophila S2 Gal4-RORgamma UAS-luciferase reporter, 20 h; Potency, µM (top dose mostly 53.6 µM), for the others: at the highest dose activity change, negative = inhibition, hits mostly inhibitors; actives 5.4% (n = 310,000); AID 2551, 2010; also: nearly all actives have a fitted effect of over 60% in size
Target sequence (P51450 whole entry, looked up, the tested form may be a part): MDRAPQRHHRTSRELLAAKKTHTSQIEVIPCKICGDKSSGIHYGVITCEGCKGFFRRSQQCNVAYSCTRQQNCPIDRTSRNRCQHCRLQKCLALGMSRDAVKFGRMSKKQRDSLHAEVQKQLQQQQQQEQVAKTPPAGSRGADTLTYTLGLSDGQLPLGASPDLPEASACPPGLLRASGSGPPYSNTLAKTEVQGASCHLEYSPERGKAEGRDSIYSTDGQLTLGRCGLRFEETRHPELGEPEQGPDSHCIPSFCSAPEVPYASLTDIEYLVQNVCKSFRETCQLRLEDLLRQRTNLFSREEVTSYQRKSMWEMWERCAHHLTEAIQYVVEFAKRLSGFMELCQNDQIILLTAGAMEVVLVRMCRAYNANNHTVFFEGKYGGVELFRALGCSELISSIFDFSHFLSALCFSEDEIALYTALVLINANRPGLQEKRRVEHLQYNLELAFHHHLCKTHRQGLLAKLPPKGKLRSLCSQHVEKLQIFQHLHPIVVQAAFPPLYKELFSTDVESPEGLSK
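A Gal4/UAS one-hybrid system in insect cells: metallothionein-promoter Gal4–ROR gamma fusion plus Photinus luciferase reporter. Copper sulfate 700 uM final, 20 hr ambient incubation, luminescent detection after 10 min with reagent.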
PLK1 PBD block: qHTS for Inhibitors of PLK1-PDB (polo-like kinase 1 - polo-box domain): Primary Screen; Potency, µM, inactives show max response, negative = inhibition, actives largely listed as inhibitors; Serine/threonine-protein kinase PLK1 (Homo sapiens), P53350; Plk1 PBD binding of FITC phosphopeptide, fluorescence polarization; actives 2.8% (n = 360,000); also: series mostly up to about 57 µM; nearly all actives have a fitted effect of over 65% in size
Sfp inh: qHTS Assay for Inhibitors of Bacillus subtilis Sfp phosphopantetheinyl transferase (PPTase). AID 1490, 2009. 4'-phosphopantetheinyl transferase ffp (Bacillus subtilis), Q9F4F7. Potency, µM, without a hit: largest response in the series, negative = inhibition, hits mostly inhibitors. actives 3.5% (n = 310,000). Biochemical Sfp PPTase activity, qHTS;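 also: the enzyme is Sfp with the accession as filed and its product quenches rhodamine fluorescence; 0% = enzyme reaction without inhibitor and -100% = no enzyme wells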
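Fluorescence-quenching assay with 15 nM Sfp, 5 uM rhodamine-CoA and 12.5 uM BHQ-2-labelled ybbR peptide in pH 7.6 Hepes/MgCl2 buffer. Enzyme was pre-incubated with compound for 15 min at room temperature. Rate was taken from the 30-min fluorescence change (525/598 nm).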
* marks the source's active call; other numbers are inactive results; ? = inconclusive; / = not tested or not shown; [ ] = another dose, or the depositor's remark. Rows were chosen to be rich in hits. Some 12% of all compounds tested hit in one or more screens of this group. Unless noted, calls follow the shape of the dose curve; as a rule, active = well fitted curve in the direction sought with a large enough effect; inconclusive = small, poorly fitted or top-dose-only effect, or another doubt; inactive = no such curve, though single readings can be large; an effect the other way counts as inactive or inconclusive. Unless noted, % is scaled to controls: 0 for no effect and ±100 for the full control effect; potency is read from the fitted curve at half-maximal effect.

SMILES	VP16 counter	ALDH1A1 block	RORg inh	PLK1 PBD block	Sfp inh
Cc1cccc(NC(=O)COC(=O)c2ccc3c(c2)OCO3)c1C	-7%	?	?	0%	9%
CCOc1ccc(S(=O)(=O)N2CCN(c3ccccc3)CC2)c2cccnc12	-4%	28µM*	-2%	1%	-1%
CC(/C=N/n1c(-c2ccc(C)cc2)n[nH]c1=S)=C\c1ccco1	2.8µM*	?	2.8µM*	?	50µM*
CCCC(=O)OC[C@@H](OC(=O)CCC)[C@@H](OC(=O)CCC)[C@H](Cn1c2nc(=O)[nH]c(=O)c-2nc2cc(C)c(C)cc21)OC(=O)CCC	-15%	/	12%	/	18%
COC(=O)C(CC(=O)c1ccc(C)cc1)n1nc(C)cc1C (stereo not drawn)	-6%	/	2%	-5%	-1%
N#CC1=C(N)N2C(=C(C#N)C13CCCCC3)SC1CCCCC12O (stereo not drawn)	?	0.71µM*	?	-9%	-7%
Cc1ccc(C2=NNC(C(O)C(O)C(O)C(O)CO)S2)cc1 (stereo not drawn)	-17%	?	?	?	-18%
CCCCn1c(N)c(N(CCC(C)C)C(=O)c2oc3ccc(OCC)cc3c2C)c(=O)[nH]c1=O	/	/	/	-8%	/
COc1ccc(CNC(=O)C2CCCN(Cc3nc(-c4cccc(C)c4)oc3C)C2)cc1 (stereo not drawn)	-2%	?	21%	-1%	56µM*
CCCCNC(=O)c1nc(C2CCNCC2)oc1-c1ccccc1	/	/	/	3%	/
Cc1cc(NC(=O)CCC(=O)N(CC2CCCO2)C(C(=O)NC2CCCC2)c2cccnc2)no1 (stereo not drawn)	4%	8%	-1%	27µM*	9%
Cc1ccc(C(NC(=O)N2CCCCC2)=C(Cl)Cl)cc1F	7.1µM*	0.11µM*	11µM*	-22%	0%
CCOC(=O)C1=C(CSc2nc(C)cc(C)c2C#N)OC(N)=C(C#N)C1c1cccs1 (stereo not drawn)	-16%	14µM*	-7%	?	-8%
O=c1c(-c2cc(F)cc(F)c2)nc2cnc(N3CCOCC3)nc2n1C[C@H]1CCCO1	4%	?	-14%	/	4%
O=C(O)c1cccc(NC2=C(Cl)C(=O)c3ccccc3C2=O)c1	?	32µM*	11µM*	17µM*	25µM*
Oc1ccc(N2CCN(CC(O)c3ccccc3)CC2)cc1 (stereo not drawn)	-6%	/	-11%	-3%	50µM*
Nc1ccc([N+](=O)[O-])c(N)c1	8%	-6%	27%	/	/
COc1ccc(Oc2ncc3ncc(=O)n(Cc4ccc(F)cc4)c3n2)cc1	-14%	?	-8%	/	7%
Cc1ccccc1-c1cnc(C(O)c2cc(Cl)cc(Cl)c2)[nH]1 (stereo not drawn)	/	/	/	-6%	/
O=C(CCl)N(c1ccccc1)c1c[nH]c2ccccc12	?	?	14µM*	-7%	7%
Nc1nc(CN2CCN(Cc3ccccc3)CC2)nc(N2CCCc3ccccc32)n1	-6%	?	10µM*	-5%	20%
CCOc1ccc(NC(=O)CN2CCN(CC(=O)Nc3ccc(F)c(F)c3)CC2)cc1	10%	4µM*	-7%	-7%	-1%
C/C(=N\NC(=O)C1CC1)c1ccccc1O	6.3µM*	15%	1µM*	-15%	-6%
O=C(NCCCn1ccnc1)C1CCCN(S(=O)(=O)c2ccc(F)cc2)C1 (stereo not drawn)	3%	/	-12%	1%	4%
O=C(NCC1CCCO1)C(=O)N/N=C/c1cc(Cl)ccc1O (stereo not drawn)	?	/	13µM*	-15%	26%
SMILES	VP16 counter	ALDH1A1 block	RORg inh	PLK1 PBD block	Sfp inh
COc1cc(CNCc2ccccn2)ccc1OCc1c(Cl)cccc1Cl	20µM*	-6%	14µM*	4%	40µM*
CCOc1ccc(N(C)S(=O)(=O)c2ccc(C)c(C(=O)N3CCN(Cc4ccc5c(c4)OCO5)CC3)c2)cc1	/	/	/	3%	/
CCc1ccccc1NC(=O)c1ccc2nc(N3CCOCC3)sc2c1	2%	/	1%	-17%	7%
CCCCn1c(Nc2ccc(OC)cc2)nc2ccccc21	?	/	10µM*	-10%	4%
O=C(N/N=C1/C[C@@H](O)[C@@H](O)[C@@H]2[C@@H]3C(=O)N(Cc4ccc5c(c4)OCO5)C(=O)[C@H]3CC[C@H]12)OCc1ccccc1	2%[10 µM]	-4%[13.5 µM]	2%[10 µM]	/	4%
O=C1Nc2ccccc2C(O)(C(=O)NCc2ccco2)N1c1ccc(Cl)c(Cl)c1 (stereo not drawn)	8%	25µM*	?	-4%	-7%
CC(C)[C@@H]1Cc2[nH]c(=O)[nH]c(=O)c2[C@H](C)O1	/	/	/	-1%	/
O=C(C=Cc1ccccn1)c1ccccc1O	/	/	/	21µM*	/
COc1ccc(C(=O)On2c(-c3ccc(Br)cc3)nc3ccccc3c2=O)cc1	5µM*	?	7.1µM*	-6%	-9%
CNC(=S)NNc1nc(N2CCOCC2)nc(N2CCOCC2)n1	-11%	6%	-1%	-9%	2.2µM*
NC(COCc1ccccc1)c1csc(NC(=O)Nc2cccc(Cl)c2)n1 (stereo not drawn)	/	/	/	4%	/
COc1ccc(CCNC(=O)CSc2nnnn2-c2ccccc2OC)cc1OC	-17%	0.28µM*	12%	-10%	6%
CC(=O)c1ccc(NC(=O)CNCC(c2ccccc2)N(C)C)cc1 (stereo not drawn)	3%	?	5%	19µM*	79µM*
CCN(CC)CCCOC(=O)C(c1ccccc1)c1ccccc1	-2%	-16%	1%	-6%	0%
Cc1ccc(C(=O)N/N=C\C=C\c2ccccc2[N+](=O)[O-])cn1	?	7.9µM*	21%	-11%	-2%
O=C(O)CCNCC(=O)O	/	11%[13.5 µM]	/	/	/
CCc1ccc(N2C(=O)c3sc4nnc(C)c(=O)n4c3C2=O)cc1	-13%	5µM*	28%	-3%	-3%
COc1cc(OC)c(C2C=CC(=O)CC2)c(OC)c1 (stereo not drawn)	/	/	/	-13%	/
O=C(O)CCSc1nnc(COc2ccc([N+](=O)[O-])cc2)n1-c1ccccc1	4%	-10%	-19%	-4%	9%
COc1ccc(CN2CCN(Cc3ccc(C(F)(F)F)cc3)CC2)c(OC)c1	-9%	/	17%	0%	71µM*
O=c1[nH]c(=O)n(C(c2ccccc2)(c2ccccc2)c2ccccc2)cc1N(CCO)CCO	/	/	/	-8%	/
Cc1ccc(-c2nn3c(-c4ccccc4)nnc3o2)cc1	/	/	/	-6%	/
Cc1ncc(CO)c(/C=N/NC(=O)c2ccccc2Br)c1O	18µM*	?	10µM*	-1%	16%
CCc1ccc(OCc2ccc(C(=O)O)o2)cc1	?	/	7.1µM*	-10%	12%

Screens as filed in PubChem.
